D1 antagonist = antagonists of human D1 dopamine receptor | P21728 | HEK293 TREx D1 cells, calcium flux, dopamine EC80; active compounds read low | activity change, negative = inhibition, % at 10 µM | 360,000 compounds, 3.2% hits | AID 504652; in the data active means activity change below about -30%
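After overnight tetracycline induction at 30 C, force-coupled D1 HEK293 cells took up a no-wash calcium dye at room temperature. Compounds were added and monitored 180 s, and the response to EC80 dopamine was then recorded.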
D1 PAM = human D1 dopamine receptor positive modulation; P21728; HEK293 TREx D1 cells, calcium flux, dopamine EC20 potentiation; potentiation, % at 10 µM; 360,000 compounds, 0.036% hits; AID 504651; in the data active means potentiation above about 30%
D1 agonist = agonists of human D1 dopamine receptor. P21728. activation, % at 2 µM. AID 504660. HEK293 T-REx D1 cells, calcium flux, agonist mode. 360,000 compounds, 1% hits; in the data active means activation above about 30%
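Tetracycline-induced HEK293 TREx D1 cells, force-coupled to calcium signalling, were dye-loaded with a no-wash calcium kit. Compound was pin-added after a 10 s baseline. Fluorescence was read kinetically at 1 cycle/s for 180 s, with calcium rises flagged as agonism.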
DRD3 agonist = agonists of human D3 dopamine receptor | AID 652048 | max activation, % | D3R DiscoveRx beta-arrestin cells, luminescence, 90 min | P35462 | 410,000 compounds, 0.58% hits; in the data active means max activation above about 30%
Target sequence (P35462 whole entry, looked up): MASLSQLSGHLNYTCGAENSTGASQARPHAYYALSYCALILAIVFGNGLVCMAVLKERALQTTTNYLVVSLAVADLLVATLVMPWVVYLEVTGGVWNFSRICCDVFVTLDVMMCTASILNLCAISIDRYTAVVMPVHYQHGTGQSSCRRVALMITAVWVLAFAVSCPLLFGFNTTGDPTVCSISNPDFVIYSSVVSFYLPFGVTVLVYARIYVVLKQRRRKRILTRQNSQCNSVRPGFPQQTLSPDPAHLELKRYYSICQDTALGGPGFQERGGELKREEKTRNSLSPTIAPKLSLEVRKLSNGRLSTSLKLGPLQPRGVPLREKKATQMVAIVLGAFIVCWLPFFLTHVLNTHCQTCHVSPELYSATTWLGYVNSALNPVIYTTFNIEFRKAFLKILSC
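Cells at 1500/well, incubated overnight, then treated with pinned compounds (dopamine as control) for 90 min at 37 degrees C. DiscoveRx reagent added for 30 - 60 minutes at room temperature; luminescence read.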
DRD3 antagonist = antagonists of human D3 dopamine receptor | P35462 | D3R cells, DiscoveRx beta-arrestin luminescence, antagonist mode; active compounds read low | max response, negative = inhibition, % | 360,000 compounds, 2.5% hits; in the data active means max response below about -50%; inconclusive means no clear call, values can overlap the other calls
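Cells expressing the human receptor were seeded at 1500 cells/well, incubated overnight at 37 degrees C in 5% CO2, then exposed to library compounds with dopamine controls for 90 minutes at 37 degrees C before luminescent detection.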
A number is an active result; n = inactive; u = inconclusive; x = not tested or not shown; ! = repeats disagree. Only some compounds are listed: those with a hit (about 6.1% of all), similar ones and a draw of the others.

SMILES	D1 antagonist	D1 PAM	D1 agonist	DRD3 agonist	DRD3 antagonist
COC(=O)c1sc(-c2ccccc2)cc1NC(=O)c1ccc(F)cc1	n	n	n	n	n
CCOC(=O)CCCn1c(C)nc(=O)c(-c2ccccc2)c1C	-34	n	n	n	u
Cc1ccc(S(=O)(=O)N2CCC[C@H]2C(=O)OCC(=O)Nc2ccc3c(c2)OCO3)cc1	x	x	x	n	n
COc1c(OC(C)=O)ccc(/C=C/c2ccc3cccc(OC)c3n2)c1[N+](=O)[O-]	n	n	n	n	n
Cc1ccc(S(=O)(=O)NNC(=O)NC23CC4CC(CC(C4)C2)C3)cc1	n	n	n	n	n
O=CNC1CCCc2c1[nH]c1ccc(Cl)cc21 (stereo not given)	-37	n	n	n	n
CCN(CC)S(=O)(=O)c1cc(C)ccc1NC(=S)Nc1cccnc1	n	n	n	n	n
Cc1cc(C)cc(N2CC(c3nc4ccccc4n3C)CC2=O)c1 (stereo not given)	n	n	n	n	-53.7
O=C(Oc1cc(-c2ccccc2)no1)c1cccc(C(F)(F)F)c1	n	n	n	n	n
COc1ccc(C(O)c2nc(-c3cccc(F)c3)cs2)cc1 (stereo not given)	x	x	x	n	n
CCC(=O)c1ccc(N2CCN(C(=O)c3ccccc3Br)CC2)c(F)c1	n	n	n	n	n
Cc1c(NC(=S)NC(=O)c2ccc(-c3ccc(Cl)cc3)o2)cccc1C(=O)O	-31	n	n	n	n
CCOC(=O)C1=C(COC(=O)c2ncc(Cl)c(Cl)c2Cl)NC(=O)NC1C (stereo not given)	-49	n	n	n	n
O=C(CN1CCN(S(=O)(=O)c2ccc(Br)cc2)CC1)N/N=C/c1ccc(Cl)c([N+](=O)[O-])c1	n	n	n	n	-70
O=C(O)c1ccc2c(c1)C(=O)N([C@H](Cc1ccccc1)C(=O)O)C2=O	n	n	n	x	x
COC1=CC(=O)c2ccccc2C1=O	x	x	x	n	-71
CCOc1ccc(NC(=O)CCn2c(-c3ccc(F)cc3)cc(C(C)=O)c2C)cc1	n	n	n	n	x
C#CCOCCOCCOCCNc1nc(N2CCN(C(=O)CCCCCCCCCCNC(=O)[C@H](CCCCN)n3cc(C)nn3)CC2)nc(N2CCN(C(=O)CCCCCCCCCCNC(=O)[C@H](CCCN=C(N)N)n3cc(C[C@@H](C)CC)nn3)CC2)n1	n	n	n	n	u
CN(C(=O)c1cc2c(Cl)nc3ccccc3c2s1)c1cccc(C(F)(F)F)c1	n	n	n	n	x
Cc1ccc2sc(N(Cc3cccnc3)C(=O)CCS(=O)(=O)c3ccccc3)nc2c1C	x	n	30.7	n	x
CS(=O)(=O)N1CCN(C(=O)c2ccc(Br)s2)CC1	-32	n	n	n	n
Cc1sc2ncnc(N3CCN(Cc4ccccc4)CC3)c2c1-c1ccc(F)cc1	n	n	n	n	n
Cc1cccc(-n2c(Cc3ccccc3)n[nH]c2=S)c1	-40	n	n	n	n
CCOC(=O)CSc1nnc(NCC(=O)OC)c(=O)[nH]1	n	n	n	n	-56.4
O=C(c1cc2ccccc2[nH]1)N1CCOCC1	n	n	n	n	n
SMILES	D1 antagonist	D1 PAM	D1 agonist	DRD3 agonist	DRD3 antagonist
Brc1cccc(OCCN2CCCCC2)c1	n	n	n	n	-92
CCOC(=O)c1ccc(NS(=O)(=O)c2ccc3c(c2)OCCO3)cc1	-36	n	n	n	x
CC(c1ccccc1)N1C(=O)c2ccccc2C1(O)Cc1ccccc1 (stereo not given)	-74	n	n	n	n
COc1ccc(/C=C2/SC(=S)N(Cc3ccccc3)C2=O)cc1O	n	n	n	n	u
Cc1ccc([C@@H]2CC=C(C(=O)O)[C@H](c3ccc(Cl)cc3)N2S(=O)(=O)c2ccc(C)cc2)cc1	n	n	n	n	u
O=C(COC(=O)CNC(=O)c1ccc(Cl)cc1Cl)Nc1cccc(S(=O)(=O)N2CCCC2)c1	-31.8	n	n	n	n
CC(=O)c1ccc(NS(=O)(=O)c2ccc(C)cc2)cc1	n	n	n	n	n
O=[N+]([O-])c1ccc(CN2CCSCC2)cc1	-33	n	n	n	n
O=[N+]([O-])c1ccc(N/N=C/c2ccc[nH]2)cc1	-43.6	n	78.6	n	u
COc1ccc(N2CCN(c3oc(-c4ccccc4C)nc3S(=O)(=O)c3ccccc3)CC2)cc1	n	n	n	n	x
CCCn1c(=O)c2sccc2n2c(CCCC(=O)Nc3ccc(Oc4ccc(Cl)cc4)cc3)nnc12	n	n	n	n	x
CN(CCC(=O)Nc1ccc(Cl)cc1)Cc1ccccc1	n	n	n	n	-97
CCCCN=C(Nc1ccc(Cl)cc1)c1cccnc1	n	n	n	n	-64
Cc1ccc(Nc2nc(N)nc(CN3CCc4ccccc4C3)n2)cc1	-36.7	n	n	n	-64.3
CC(O)(c1ccc(F)c(F)c1)c1nc(-c2ccc(F)c(Cl)c2)cs1 (stereo not given)	x	x	x	n	n
OC(COc1ccc2c(c1)OCO2)CN1CCCCC1 (stereo not given)	n	n	n	n	n
CCOC(=O)c1c(S(=O)(=O)NCCc2cccs2)c(C)n(C)c1C	n	n	n	n	n
CC1(C)CCCC(C)(C)N1CC(O)COCCOc1ccc(Br)cc1 (stereo not given)	n	n	39	n	n
COc1ccc(CNC(=O)C2CCN(S(=O)(=O)c3cccc4nonc34)CC2)cc1	n	n	n	n	n
CC(=O)Oc1ccc(C2=Cc3ccc(OC(C)=O)cc3OC2C)cc1 (stereo not given)	x	x	x	n	n
Cc1cc(C)c2c(=O)n(CC(=O)NCCCN3CCN(c4ccccc4F)CC3)sc2n1	n	n	n	n	-70
CCN1CCN(CCCNC(=O)c2csc3c2CCCCC3)CC1	n	n	n	n	-54.1
CCOC(=O)c1ccccc1NC(=O)c1cc2c(s1)-c1ccccc1SC2	-45.1	n	n	n	x
CC(CC=O)CCCC(C)(C)O (stereo not given)	x	x	x	n	x
Cc1cccc(NC(=O)CSc2nnc(-c3cccs3)o2)c1	n	n	n	n	x
COc1ccccc1NC(=O)CCCOc1cc(=O)n(C)c2ccccc12	n	n	n	n	x

Source: PubChem BioAssay
